In all, about 340,000 compounds went through this assay and about 6,900 (2%) were called active. Cut-off read from the data, not from the text of the source: active = inhibition above about 30%; inactive = below that, where a call was filed. What follows is part of a selection rich in actives, with near analogues and random picks from the rest.

Chain of D(2) dopamine receptor (Homo sapiens) (P14416 whole entry, looked up): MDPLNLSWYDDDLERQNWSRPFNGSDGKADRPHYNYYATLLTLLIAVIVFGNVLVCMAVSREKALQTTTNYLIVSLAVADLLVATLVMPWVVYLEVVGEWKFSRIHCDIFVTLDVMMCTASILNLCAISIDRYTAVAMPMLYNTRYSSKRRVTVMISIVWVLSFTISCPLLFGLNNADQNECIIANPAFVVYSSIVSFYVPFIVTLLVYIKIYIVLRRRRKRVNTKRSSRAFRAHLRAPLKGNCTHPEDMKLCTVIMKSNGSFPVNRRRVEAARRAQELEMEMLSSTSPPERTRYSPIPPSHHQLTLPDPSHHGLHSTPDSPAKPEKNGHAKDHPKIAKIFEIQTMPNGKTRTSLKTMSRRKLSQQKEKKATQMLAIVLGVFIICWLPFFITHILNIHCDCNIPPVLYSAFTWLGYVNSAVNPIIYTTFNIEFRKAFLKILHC

For this experiment, the target named is D(2) dopamine receptor (Homo sapiens) (UniProt P14416). In words: HTS Assay for Allosteric Antagonists of the Human D2 Dopamine Receptor: Primary Screen for Antagonists. Note: 0% is about no effect. The settings on record: HEK293 TREx D2 cells, calcium flux, dopamine EC80; at 10 µM; hits give high values. In outline:
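In this primary screen, negative modulation is detected by tracking calcium flux after an EC80 dopamine challenge in inducible HEK293 T-REx D2 cells preexposed to test compound for 180 s.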
Background: Calcium flux is commonly read through the fluorescence of an indicator in the cells.
A word on the inhibition: it is the change of the read-out against control, counted positive when it falls. For the molecule `CCOCCn1[nH]c2ccccc2c1=O`, the inhibition is 9.72% (inactive).
For `COc1ccc(N(CC(=O)N/N=C/c2cccc3c2OCCO3)S(=O)(=O)c2ccc(NC(C)=O)cc2)cc1`, the inhibition is 44.5% (active).
Under `COc1ccc(S(=O)(=O)N2CCN(CC(=O)N3c4ccccc4CC3C)CC2)cc1OC` (stereo unspecified) stands -15.7% (inactive).
Under `Cc1cc(C(=O)COc2ccccc2Cl)c(C)n1C1CC1` stands -29.6% (inactive); under `OCCNCCCCOc1ccccc1F`, 4.36% (inactive); under `O=C(NC1CCN(Cc2ccccc2)CC1)c1cc(Br)c(Br)[nH]1`, 78.3% (active).
As to `O=C(CCS(=O)(=O)c1cccc2nsnc12)N1CCN(c2ccccc2F)CC1`, the inhibition is -8.03% (inactive).
`Cc1ccc(CC(=O)Nc2ccc(S(=O)(=O)N3CCOCC3)cc2)cc1C`: the inhibition was 19% (inactive).
The result for `CC(C)NC(=O)NC(=O)CSc1nnc(-c2ccccc2F)n1N` reads 26% (inactive); that for `Cc1cccc(N2CCN(Cc3c(C)n(C)n(-c4ccccc4)c3=O)CC2)c1C`, 41.2% (active); that for `Cc1ccn2cc(C(=O)NC3CCN(Cc4ccccc4)CC3)nc2c1`, 15.3% (inactive).
Under `CN(C(=O)CSc1nnc(C2CC2)n1C)C1CCCc2ccccc21` (stereo unspecified) stands -0.606% (inactive); under `Fc1ccc(N2CCN(Cc3cnc(Oc4ccc(Br)cc4)s3)CC2)cc1`, 14.3% (inactive); under `c1ccc2cc(OCCN3CCCC3)ccc2c1`, 6.73% (inactive).
As to `O=C(Nc1ccc2cn[nH]c2c1)c1ccc(S(=O)(=O)N2CCOCC2)cc1`, the inhibition was 30.5% (active).
Under `COc1ccccc1Nc1nnc(SC(C)C(=O)NC2CC2)s1` (stereo unspecified) stands -7.77% (inactive).
The result for `O=C(Nc1ccccc1F)c1ccc(S(=O)(=O)N2CCCCCC2)cc1` reads -10.1% (inactive); that for `N/C(=N\OC(=O)N1c2ccccc2Sc2ccccc21)c1ccc(Br)cc1`, -13.7% (inactive).
In the case of `CCCNC(=O)NC(=O)COC(=O)CC(NC(N)=O)c1ccc(Cl)cc1` (stereo unspecified), the inhibition is -5.2% (inactive).
Regarding `O=C(CCNC(=O)c1ccccc1Cl)NCc1ccco1`, the inhibition is -26.5% (inactive).
Under `C[C@H]1[C@H]2c3nc4ccccc4n3C[C@H]1ON2C1CCCCC1` stands 31% (active).
Under `O=c1c2ccccc2ccc2ccc(P(=O)(O)O)cc12` stands 1.32% (inactive); under `Cc1nn(-c2ccccc2)c(Cl)c1C(=O)Nc1ccccc1`, -28.3% (inactive).
The result for `Cc1cc(C)nc(SCC(=O)N(C)C)n1` reads 7.94% (inactive); that for `O=C(NCCCN1CCOCC1)c1ccc(N2CCCC2)c([N+](=O)[O-])c1`, -5.74% (inactive).
In the case of `O=C(NC1CCCCC1)c1ccc(-c2ccc(Cl)cc2)o1`, the inhibition is 17.9% (inactive).

Source of the values: PubChem BioAssay AID485344 (National Center for Advancing Translational Sciences (NCATS), 2010).
